Laboratory results published in article PMC6212833.
Whole data set: some 2,000 compounds, median “B-score” near -0.0024, cut for the highest 2% near 4. Only a selection was taken, and the highest values are over-represented in it overall.

Each compound was assayed on Balamuthia mandrillaris (ATCC PRA-291) trophozoites, axenic culture (assay: primary screen, b score). Details: 20 µM.
Protocol: Screening of a clinically approved library of compounds, compiled by the Small Molecule Discovery Center (SMDC) at the UCSF, was completed at 20 µM in 0.2% DMSO. All 2,177 drugs in the library were stored as 10 mM stocks dissolved in 100% DMSO (Sigma-Aldrich) at −20°C. B. mandrillaris amoebae were resuspended in axenic medium and distributed into opaque 384-well plates (Corning) at a density of 3,000 amoebae per well using a BioMek NX liquid handler. Negative-control wells were treated with vehicle only (0.2% DMSO in axenic medium), and positive-control wells simulating total destruction of amoebae were seeded with amoeba lysate generated by 3 consecutive freeze-thaw cycles. Following 72 h of incubation, 30 µl of CellTiter Glo reagent (CTG; Promega) was added to each well. The luminescence was measured with a Promega GloMax-Multi+ plate reader at 2, 4, and 8 h after CTG addition. […] The B-score, representing a plate-based statistical approach for correcting row, column, and edge effects, was also calculated for each compound in the library (75).
With `[N-]=[N+]=CC(=O)OC[C@H](N)C(=O)O` the B-score was 4.05. In the case of `CC(=O)O[C@H]1C[C@H](O[C@H]2[C@@H](O)C[C@H](O[C@H]3[C@@H](O)C[C@H](O[C@H]4CC[C@@]5(C)[C@H](CC[C@@H]6[C@@H]5C[C@@H](O)[C@]5(C)[C@@H](C7=CC(=O)OC7)CC[C@]65O)C4)O[C@@H]3C)O[C@@H]2C)O[C@H](C)[C@H]1O[C@@H]1O[C@H](CO)[C@@H](O)[C@H](O)[C@H]1O`, the B-score was 0.168. Work on `O=C1C[C@@H]2OCC=C3CN4CC[C@]56c7ccccc7N1[C@H]5[C@H]2[C@H]3C[C@H]46` yielded a B-score of 0.0173. With `CN1C[C@H](CNC(=O)OCc2ccccc2)C[C@@H]2c3cccc4c3c(cn4C)C[C@H]21` the B-score was -0.657. Work on `CC(C)C[C@H](CN)CC(=O)O` yielded a B-score of 1.41.
